# Compounds with a hit are over-represented: about 2.5% of the library has one in this group of screens.
# Cruzain inh noDet = qHTS Assay for Promiscuous and Specific Inhibitors of Cruzain (without detergent). Cruzipain (Trypanosoma cruzi), P25779. purified cruzain, Z-FR-AMC fluorescence, no detergent. Potency, µM, hits mostly inhibitors. 2.3% of 200,000 active. AID 1476, 2009; note: nearly all actives have a fitted effect of over 40% in size
# Target sequence (P25779 123-467 limits assumed): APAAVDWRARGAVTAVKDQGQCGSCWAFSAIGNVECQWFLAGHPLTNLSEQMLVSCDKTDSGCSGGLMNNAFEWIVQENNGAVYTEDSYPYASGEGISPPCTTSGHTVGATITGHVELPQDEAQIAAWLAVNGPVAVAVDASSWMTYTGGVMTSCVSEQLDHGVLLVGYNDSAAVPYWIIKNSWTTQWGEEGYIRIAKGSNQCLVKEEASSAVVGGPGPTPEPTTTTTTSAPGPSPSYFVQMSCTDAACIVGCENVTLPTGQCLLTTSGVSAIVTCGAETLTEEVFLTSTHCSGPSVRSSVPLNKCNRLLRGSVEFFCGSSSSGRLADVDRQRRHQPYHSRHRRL
#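 Purified cruzain at 1.5 nM, pre-incubated 15 min with compound at room temperature in 100 mM sodium acetate pH 5.5, 5 mM DTT, 0.00005% Triton X-100. Reaction started with 2 uM Z-FR-AMC; AMC fluorescence increase over 60 s gives rate.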
# Cruzain inh Det = qHTS Assay for Promiscuous and Specific Inhibitors of Cruzain (with detergent); purified cruzain, Z-FR-AMC fluorescence, 0.01% Triton; Potency, µM, most hits filed as inhibitors; 0.43% of 200,000 active; note: nearly all actives have a fitted effect of over 40% in size
#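 Purified cruzain (1.5 nM final) was preincubated with compounds for 15 min at room temperature in 100 mM sodium acetate pH 5.5, 5 mM DTT, 0.01% Triton X-100. Reaction started with 2 uM Z-FR-AMC; AMC fluorescence change over 60 s gave activity.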
# Hits are given with their value; i = inactive; ? = inconclusive. Calls come from the whole dose curve; as a rule, active = well fitted curve in the direction sought with a large enough effect; inconclusive = small, poorly fitted or top-dose-only effect, or another doubt; inactive = no such curve, though single readings can be large; an effect the other way counts as inactive or inconclusive.
SMILES,Cruzain inh noDet,Cruzain inh Det
O=C(c1cc2sccc2n1Cc1ccccc1)N1CCN(c2nc3ccccc3s2)CC1,7.9µM,i
COc1ccc(NC(=O)Cn2c(=O)n(Cc3ccco3)c(=O)c3sc4ccccc4c32)cc1Cl,25µM,i
O=C(c1ccc2c(c1)N(Cc1ccccc1F)C(=O)c1ccccc1S2(=O)=O)N1CCC(Cc2ccccc2)CC1,i,i
COc1ccc(Cl)cc1NC(=O)C(=O)N/N=C/c1cc(C)n(-c2ccc(C)cc2)c1C,13µM,i
CCOC(=O)c1c(C)oc2ncnc(N3CCN(c4ccccc4)CC3)c12,i,i
O=C(COC(=O)CN1C(=O)c2ccccc2C1=O)Nc1ncc(Cl)cc1Cl,i,i
CN(C)CCCNc1oc(/C=C/c2ccc(F)cc2)nc1C#N,25µM,?
Cc1nn2c(C)c(C(=O)NC(C)c3ccccc3)cnc2c1-c1ccc(F)cc1 (configuration not stated),i,i
CCn1c2ccccc2c2nnc(SCCN3CCCCC3)nc21,i,i
COc1ccccc1[C@@H]1C(c2ccc(F)cc2)=NN(c2ccccc2)[C@H]1C(=O)N1CCOC1=O,?,i
COc1cccc(/C=C2/SC(=S)N(CC(=O)Nc3nnc(C)s3)C2=O)c1,i,i
N#C/C(=C\C1=C(N2CCOCC2)C(=C\c2ccc(Cl)cc2)/CC1)C(=O)Nc1ccccc1F,10µM,i
O=C(CSc1nnc(-c2ccccc2)c(-c2ccccc2)n1)Nc1ncc(Cl)cc1Cl,32µM,i
Cc1ccc(CNC(=O)c2cc(-c3ccc(C)cc3)nc3n[nH]c(-c4cccc([N+](=O)[O-])c4)c23)cc1,i,i
O=C1C2CC=CCC2C(=O)N1c1nc2n(n1)C(c1ccccc1)CC(c1ccccc1)N2 (configuration not stated),?,i
CCOc1ccc(/C=C/c2nc(C#N)c(NCc3ccccc3)o2)cc1,i,i
NNC(=O)c1ccc[n+](CCc2ccccc2)c1,i,i
CSc1cccc(NC(=O)C2CCCN(C(=O)c3cnn(-c4ccc(F)cc4)c3-n3cccc3)C2)c1 (configuration not stated),?,i
CCCCOc1ccc(S(=O)(=O)Nc2ccc(NC(C)=O)cc2)cc1,i,i
COc1ccc(CNc2oc(/C=C/c3cc(OC)c(OC)c(OC)c3)nc2C#N)cc1,?,i
Cc1ccn2c(=O)cc(COc3cccc(NC(=O)Nc4cccc(Cl)c4C)c3)nc2c1,i,i
COc1ccc(/C=N/NC(N)=S)cc1OC(=O)c1cccc2ccccc12,25µM,i
Cc1ccc(OCc2nc(-c3ccc(-n4cccc4)cc3)no2)cc1C,25µM,i
CC(=O)Nc1ccc(S(=O)(=O)N(C)c2ccccc2)cc1,i,i
CCOC(=O)c1c(C)oc2nc(C)nc(NCc3ccc(F)cc3)c12,i,i
SMILES,Cruzain inh noDet,Cruzain inh Det
CCOC(=O)c1c(NC(=O)CS(=O)(=O)c2ccc(Cl)cc2)sc2c1CCCC2,i,i
O=C(NC(=S)Nc1nc2c(ccc3ccccc32)s1)c1cccs1,20µM,i
COc1ccc(-c2cc3nnc(-c4ccccc4)nc3s2)cc1,3.16µM,i
COc1ccc(C(=O)c2cn(CC(=O)Nc3ccc4c(c3)OCCO4)c3ccc(OC)cc3c2=O)cc1,i,i
COc1cc(NC(=O)COc2ccc(Cl)cc2)ccc1-c1cc2ccccc2oc1=O,5µM,i
N#Cc1ccc(CN2C(=O)c3ccccc3Sc3ccc(C(=O)OCc4ccco4)cc32)cc1,i,i
COC(CNC(=O)c1ccc2nc(-c3cccs3)c(-c3cccs3)nc2c1)OC,i,i
O=C(Nc1nnc(COc2ccc(Cl)cc2)s1)C1CCCO1 (configuration not stated),i,i
Cc1cccc(NC(=O)CSc2nc3ccc(NC(=O)COc4ccc(Cl)cc4)cc3s2)c1,7.94µM,i
Cc1cccc(C(=O)N2CCc3cc(CNC(=O)c4ccnn4C)ccc32)c1,i,i
O=C(COc1ccccc1)Nc1nc2ccccc2[nH]1,i,i
C=CCn1c(SCn2nnc3ccccc3c2=O)nc2scc(-c3cccs3)c2c1=O,7.94µM,i
Cc1[nH]c2ccccc2c1/C=N/Nc1ccc(F)cc1F,?,i
C/C(=N/O)[C@@H]1C[C@H](CC(=O)O)C1(C)C,i,i
CCOC(=O)c1c(C)[nH]c(C(=O)COC(=O)CCSc2ccccc2)c1C,i,25.1µM
O=[N+]([O-])c1ccc(-c2nc(-c3cccs3)c(-c3cccs3)[nH]2)cc1,31.6µM,i
CCOC(=O)c1ccc(-c2ccc(/C=C(\C#N)C(=O)Nc3c(C)cccc3Cl)o2)cc1,i,i
Cc1ccc(OCc2nnc(NC(=O)c3ccco3)s2)cc1,i,i
Cc1ccc(-c2csc3ncnc(SCC(=O)c4ccc5c(c4)OCCO5)c23)cc1,10µM,i

# High-throughput results (PubChem BioAssay)
